# Screens from PubChem.
# Epigenetic mod: qHTS Assay for Epigenetic Modulators. mouse C127i GFP locus derepression, cytometry, 30 h. Potency, µM (series often up to 46.1 µM), for inactives: at the highest dose GFP derepression (activation). hit rate 0.09% among 68,000. AID 597, 2007; further: % of control where 0% means no effect
#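 Murine C127i mammary cells carrying a silenced, stably integrated CMV-driven GFP reporter were treated with compound for 30 hours at 37 C. After PBS washes, GFP-positive cells were counted by laser-scanning microplate cytometry.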
# HEK293 cAMP ctrl: qHTS Assay for Agonists of the Thyroid Stimulating Hormone Receptor: Activators of Intracellular cAMP Concentrations in Parental HEK 293 | parental HEK293 CNG cAMP sensor, membrane potential fluorescence | Potency, µM (titrated, usually from 57.1 µM), without a hit: at the top dose activation, actives largely listed as activators | hit rate 2.5% among 73,000; further: potency means the concentration at half of the fitted maximal effect; % of control where 0% means no effect; nearly all actives have a fitted effect of over 55% in size
#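 Parental HEK 293 cells stably expressing a cAMP-gated CNG channel were loaded with membrane potential dye containing 100 uM RO 20-1724 for 60 min. Compound added for 30 min; depolarization read as fluorescence intensity at 590 nm.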
# Ub-GFP proteasome: Ubiquitin-GFP Assay; Ubiquitin-GFP reporter cells, proteasome inhibition, GFP fluorescence; response scale: untreated = 0%, 10 µM MG-132 = 100%; Potency, µM (highest dose often 45.9 µM), without a hit: at the top dose activation (GFP accumulation), hits mostly activators; 67,000 tested, under 10 active; active means well fitted activation curve with a large enough effect, not every such curve was filed as active; inconclusive means small, poorly fitted or top-dose-only effect, or another doubt; inactive means no such curve, though single readings can be large or run the other way; further: potency means the concentration at half of the fitted maximal effect
#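 Reporter cells (U2OS, ubiquitin-G76V-GFP fusion) are plated overnight, then treated 4 hr at 37 °C with compound titrations from 46 uM down to 2.9 nM. Activity is scaled against untreated cells and 10 uM MG-132.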
# TSHR ag: qHTS Assay for Agonists of the Thyroid Stimulating Hormone Receptor | hit rate 0.48% among 73,000 | Potency, µM (doses to about 57.1 µM), for the others: at the top dose activation, most hits filed as activators | Thyrotropin receptor (Homo sapiens), P16473 | AID 926, 2007 | HEK293-CNG-TSHR cells (CNG channel as cAMP sensor), membrane potential dye, cAMP; active means well fitted activation curve with a large enough effect in the main read-out, with a control signal flat, not every such curve was filed as active; inconclusive means small, poorly fitted or top-dose-only effect, or a change in a side signal; inactive means no such curve, though single readings can be large or run the other way; % of control where 0% means no effect;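 further: the control signal comes from parental cells without the receptor; potency means the concentration at half of the fitted maximal effect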
# Target sequence (P16473 whole entry, looked up): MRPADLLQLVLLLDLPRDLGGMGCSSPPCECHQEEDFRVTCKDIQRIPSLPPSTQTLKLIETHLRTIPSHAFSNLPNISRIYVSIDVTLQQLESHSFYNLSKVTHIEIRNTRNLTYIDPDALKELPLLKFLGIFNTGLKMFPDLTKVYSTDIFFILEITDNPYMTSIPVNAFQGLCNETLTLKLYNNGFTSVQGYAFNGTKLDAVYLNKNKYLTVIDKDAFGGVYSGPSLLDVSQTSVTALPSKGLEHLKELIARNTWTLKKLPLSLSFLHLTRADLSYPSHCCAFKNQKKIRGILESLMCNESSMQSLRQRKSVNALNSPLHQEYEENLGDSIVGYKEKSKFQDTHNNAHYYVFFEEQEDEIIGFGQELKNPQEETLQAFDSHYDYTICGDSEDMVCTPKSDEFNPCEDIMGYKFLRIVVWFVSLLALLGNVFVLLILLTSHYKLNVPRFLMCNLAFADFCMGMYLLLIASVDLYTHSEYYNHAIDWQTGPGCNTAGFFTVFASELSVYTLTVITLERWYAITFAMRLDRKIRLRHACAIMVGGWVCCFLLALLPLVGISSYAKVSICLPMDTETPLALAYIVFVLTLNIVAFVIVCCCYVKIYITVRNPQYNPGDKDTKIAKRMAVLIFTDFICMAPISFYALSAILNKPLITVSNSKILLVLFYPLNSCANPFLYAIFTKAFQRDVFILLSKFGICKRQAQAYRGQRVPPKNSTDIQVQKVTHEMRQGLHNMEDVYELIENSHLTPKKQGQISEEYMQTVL
#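 cAMP rise detected as CNG-channel membrane depolarization by fluorescent dye (emission 590 nm), 30 min after compound, following 60 min dye loading containing 100 uM RO 20-1724 at room temperature. Cells: TSHR/CNG HEK 293, with parental CNG HEK 293 as control.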
# HBB splicing: qHTS Assay for Modulators of Hemoglobin Beta Chain Splicing; HBB splicing reporter cell assay, activation; EGFP reporter with mutant IVS2-654 intron; response scale: normalised to 500 nM splice-correcting PNA; Potency, µM (titrated, usually from 46.1 µM), for inactives: top-dose activation, actives largely listed as activators; hit rate 0.06% among 65,000; AID 925, 2007; further: potency means the concentration at half of the fitted maximal effect; 0% is about no effect
#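 HeLa cells stably expressing EGFP interrupted by mutant beta-globin intron 2 (IVS2-654), 500/well in 2% FCS. Treated with compound for 2 days at 37C. Splicing correction scored as total well GFP intensity (488 nm excitation, 500-520 nm emission); 500 nM antisense PNA served as control.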
# The depositor's hits bear a star; ? = inconclusive; . = not tested or not shown; ! = not confirmed by another sample; [ ] = remark or other dose. Shown are actives, neighbours in structure and some others; about 3% of the full set was active somewhere. Unless noted, the call rests on the fitted dose curve; in most records, active means well fitted curve in the direction sought with a large enough effect; inconclusive means small, poorly fitted or top-dose-only effect, or another doubt; inactive means no such curve, though single readings can be large; an effect the other way counts as inactive or inconclusive.
SMILES,Epigenetic mod,HEK293 cAMP ctrl,Ub-GFP proteasome,TSHR ag,HBB splicing
O=c1cc(-c2ccccc2)oc2cc(O[C@H]3O[C@H](CO)[C@@H](O)[C@H](O)[C@@H]3O)c(O)c(O)c12,-2%[9.22 µM],0%,-3%,0%,.
OCC1OC(c2ccc3c(c2)OCO3)C=CC1Oc1ccc(C2CCCC2)cc1 (stereo not given),.,6%[11.4 µM],.,5%[11.4 µM],4%[9.22 µM]
C1CCC(N=C(NC23CC4CC(CC(C4)C2)C3)N2CCOCC2)CC1,-1%,25µM*,7%,?,-1%
CN(C)c1ncc2nc(-c3ccccc3)c(=O)n(Cc3ccc(F)cc3)c2n1,5%[9.22 µM],5µM*,12%,?,3%
COC(=O)N1[C@H](Cc2ccccc2)C=C[C@]1(C)C(=O)O,.,24%,.,8%,0%
CCOC(=O)c1[nH]c(C)c(CN(CCc2ccc(OC)c(OC)c2)C(=O)CCCC(=O)O)c1C,0%,-3%,-6%,5%[11.4 µM],-1%
CCc1ccccc1OC[C@@H](O)CN[C@H]1CCCc2ccccc21,2%,40µM*,0%,?,.
CCc1cc(C(=O)OC)c(N2C(=O)C3C4C=CC(C4)C3C2=O)s1 (stereo not given),-2%,4%,-1%,7.9µM*,2%
Fc1ccc(-c2nnc3sc(C4COc5ccccc5O4)nn23)cc1 (stereo not given),-2%,25µM*,-14%,?,5%[1.84 µM]
O=C(NCc1ccco1)C1CCN(C(=O)c2cc3sccc3n2Cc2ccc(F)cc2)CC1,0%,28%,6%,20µM*,-2%
CCCCC(CC)CNC(=O)c1ccc2c(c1)OCO2 (stereo not given),-2%,4µM*,5%[9.17 µM],?,-2%[0.0738 µM]
O=C(CSc1nnc(-c2ccc(Br)o2)n1Cc1ccccc1)c1ccccc1F,-2%,20µM*,-1%,?,0%[57.5 µM]
O=C1CC2(CCCC2)CC(=O)N1CCNC[C@H]1COc2ccccc2O1,1%,24%,-4%,21%,.
CCCCn1c(SCc2ccc(Cl)cc2)nc2c1c(=O)[nH]c(=O)n2C,2%,?,1%,?,.
COc1ccccc1-c1ccc2ncnc(NCc3cnc(C)cn3)c2c1,-3%[9.22 µM],25µM*,-2%,?,0%
O=C(NCCCN1CCOCC1)c1ccc(Cc2nc3ccccc3[nH]2)cc1,.,-9%,.,-4%,.
Cc1cc(C(=O)CSc2nc3ccccc3o2)c(C)n1C1CC1,1%,16µM*,2%,?,0%[57.5 µM]
CN(C)C(=O)c1ccc(-c2ccc3ncnc(N(C)C)c3c2)cc1,-1%[9.22 µM],6%,0%,9%,1%
CCC[C@@H]1C[C@@]1(CCC)C(NC(=O)OCc1ccccc1)c1ccc(-c2ccccc2)cc1 (stereo not given in full),.,8%,.,-11%,-1%
Cc1cc(C)nc(-n2nc(C)cc2NC(=O)CN2CCc3ccccc3C2)n1,-1%,25µM*,-2%,?,-1%
CC(=O)NCCSC(=O)c1ccc(F)cc1,1%,3.2µM*,9%,?,-2%
COc1ccc(-c2nnc(CSc3nc4ccccc4c(=O)n3CC(C)C)o2)cc1OC,-3%,7.9µM*,-4%,?,0%[57.5 µM]
COc1ccc2c(c1)c(CC(=O)N1CCOCC1)c(C)n2C(=O)c1ccc(Cl)cc1,-3%,40µM*!,3%,?,-1%
C=CCn1c(SCC(=O)Nc2cc(C)c(Cl)cc2OC)nnc1-c1ccco1,2%,25µM*,-6%,?,-5%[0.369 µM]
Cc1cc(C)nc(N2CCN(c3nnnn3-c3ccccc3)CC2)n1,1%,?,-5%,?,-4%
SMILES,Epigenetic mod,HEK293 cAMP ctrl,Ub-GFP proteasome,TSHR ag,HBB splicing
CCOC(=O)CSc1nc2c(sc3ccccc32)c(=O)n1CCCN1CCOCC1,0%,13µM*,-12%,?,-4%
Cn1nnc2cc(C(=O)NCc3ccc4c(c3)OCO4)ccc21,5%,20%,-5%,0%,-1%
O=C1c2ccccc2NC2CCCCC12 (stereo not given),0%,5µM*,-5%,?,0%
N#CC(C(=O)NCc1ccccc1)c1nc2ccccc2nc1N1CCCC1 (stereo not given),?,?,12%,?,10µM*
COC(=O)C1=NOC2(C=C(Br)C(OC)=C(Br)C2=O)C1 (stereo not given),.,4%[11.4 µM],.,-2%[11.4 µM],0%[9.22 µM]
COC(=O)[C@@]1(Cc2ccc(OC)cc2)[C@H]2c3cc(C(=O)N4CCCC4)n(CCF)c3C[C@H]2CN1C(=O)c1ccccc1,.,20µM*,.,?,1%
C=COCCn1c(-c2nonc2N)nc2ccccc21,-2%,25µM*,28%,?,1%
COCCNS(=O)(=O)c1ccc(OCC(=O)OC)c(Cl)c1,4%,10%,5%,20µM*,-2%
C=C[C@@]1(C)CC(=O)[C@@]2(O)[C@@]3(C)[C@H](O)CCC(C)(C)[C@@H]3[C@H](O)[C@H](OC(C)=O)[C@]2(C)O1,1%,0.5µM*,2%,?,0%
CCOc1ccccc1NC(=O)c1ccccc1-c1nc(-c2ccccc2OC)no1,0%,20µM*,30%,?,-1%
CN(C)C(=O)[C@]1(C)C[C@H]1[C@H](NC(=O)CNC(=O)[C@@H]1CCCN1C(=O)[C@]1(C)C[C@H]1[C@H](NC(=O)OCc1ccccc1)c1ccccc1)c1ccccc1,.,22%,.,17%,0%
O=C(CN(Cc1ccc2c(c1)OCO2)C(=O)CSc1nc2ccccc2o1)NC1CCCCC1,-2%,16µM*,2%,?,0%[57.5 µM]
CO/N=C\[C@@H](NS(=O)(=O)c1ccc(C)cc1)[C@H](C)/C=C\CC(=O)OC,.,5%[11.4 µM],.,.,1%[9.22 µM]
COCCn1c(=O)c(-c2cccc(C#N)c2)nc2cnc(Oc3ccccc3)nc21,-3%[9.22 µM],8%[0.457 µM],4%,-3%,0%
Cc1ccc(-c2noc(CSc3nnnn3C3CCCCC3)n2)cc1,-4%,47%,6%,25µM*,0%
COc1cc(C2N(c3ccccc3)CCN2c2ccccc2)cc(OC)c1OC,2%,29%,0%,3.2µM*,0%[9.22 µM]
Cc1ccc(C)c(-n2c(SCC(=O)Nc3nnc(C)s3)nnc2-c2ccoc2C)c1,8%,2.5µM*,1%,?,0%[57.5 µM]
CC1(C(=O)NCC2CC2)C=CC2(CCCCC2)N1C(=O)c1ccccc1 (stereo not given),.,10µM*,.,?,0%
CCc1cccc(NC(=O)CN2C(=O)NC3(CCCCCCC3)C2=O)c1,0%,14%,-3%,13µM*,-1%
Clc1ccccc1C(c1ccccc1)(c1ccccc1)n1ccnc1,3%[20.6 µM],21%[25.6 µM],-1%[20.5 µM],40µM*!,0%[20.6 µM]
CC1(C(=O)NCc2cc(F)cc(C(F)(F)F)c2)C=CC2(CCCCC2)N1C(=O)c1ccccc1 (stereo not given),.,17%,.,15%,-1%
C=CC[C@@H]1C=C[C@H](O/N=C2\c3cc(OC)ccc3O[C@H](c3cccc(OC)c3)[C@H]2O)[C@H](CO)O1,.,6%[11.4 µM],.,-1%[11.4 µM],-2%[9.22 µM]
CC(=O)OCC1OC(C#CCC2CCCCC2)C=CC1OC(C)=O (stereo not given),.,8%[11.4 µM],.,1%[11.4 µM],1%[9.22 µM]
COc1ccc(CCNC(=O)Cn2c(-c3nonc3N)nc3ccccc32)cc1OC,0%,?,10%,?,-1%
